Inconclusive results are not listed. Active and inactive are the calls of the source. The call rests on the fitted dose curve; in most records, active means well fitted inhibition curve with a large enough effect; inconclusive means small, poorly fitted or top-dose-only effect; inactive means flat fitted curve, though single readings scatter.

Holding throughout (experiment): qHTS profiling for inhibitors of Plasmodium falciparum proliferation (AID 504749); further: nearly all actives have a fitted effect of over 60% in size
What all share (settings): P. falciparum in erythrocytes, SYBR Green DNA, 72 h; series mostly up to 28.7 µM
A general note: In qHTS, concentration-response curves come from the screen itself.

One test concerns CP266. Put shortly: (§1)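 P. falciparum-infected erythrocytes (0.3% parasitemia, 2.5% hematocrit final) were exposed to compounds for 72 h at 37 C in 5% CO2, then lysed with SYBR Green buffer overnight at room temperature; parasite DNA fluorescence was normalized to artemisinin and DMSO controls.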
A further test concerns CP268. The procedure, abridged:
as §1

A further test deals with CP269. The procedure, abridged: as §1
Another test concerns CP286. Put shortly:
as §1

For the next test, the system named is CP291. Put shortly: as §1
The subject of the next test is CP297. Put shortly:
as §1

A further test concerns CP305. Put shortly: as §1
Another test deals with CP315. Put shortly:
as §1

Another test deals with CP325. Put shortly: as §1
A further test has as its system CP329. Put shortly:
as §1
Potency means the concentration at half of the fitted maximal effect.

`CCN(CC)CCNC(=O)COc1ccc(OC)cc1`: the Potency entry in the test with CP266, in the test with CP268, in the test with CP269, in the test with CP286, in the test with CP291 and in the test on CP297 was “inactive” throughout. Also, the Potency entry in the test on CP305, in the test on CP315, in the test with CP325 and in the test on CP329 was “inactive” each time.

Take `CCCCC(CC)COC(=O)c1ccc(N(C)C)cc1` (centres undefined): the Potency result with CP266, in the test on CP268, in the test on CP269, in the test with CP286, with CP291 and with CP297 was “inactive” throughout. For the same compound, the Potency entry in the test on CP305, in the test on CP315, with CP325 and with CP329 was “inactive” each time.

`N=C(N)N1CCc2ccccc2C1`: the Potency entry with CP266, in the test with CP268, in the test on CP269, in the test on CP286, with CP291 and with CP297 was “inactive” in each case. Moreover, the Potency entry with CP305, with CP315, in the test on CP325 and in the test on CP329 was “inactive” each time.

Regarding `O=C(O)CCC(=O)Nc1ccc(S(=O)(=O)Nc2nccs2)cc1`, the Potency result in the test on CP266, with CP268, in the test with CP269, in the test on CP286, with CP291 and in the test on CP297 was “inactive” in each case. For the same compound, the Potency result with CP305, with CP315 and in the test with CP329 was “inactive” in each case.

With `O=C1C(=O)c2ccccc2C(O)=C1C1CCC(c2ccc(Cl)cc2)CC1` (centres undefined), the Potency was 6.4 nM (active) in the test on CP266; 5.7 nM (active) in the test with CP268; 5.1 nM (active) in the test with CP269; 1.1 nM (active) in the test with CP286; 6.4 nM (active) in the test on CP291; 5.1 nM (active) in the test with CP305. For the same compound, the Potency in the test with CP315 is 5.7 nM (active); with CP325, 6.4 nM (active).

As to `NC(=O)c1ccccc1O`, the Potency entry with CP266, in the test with CP268, in the test on CP269, in the test on CP286, in the test on CP291 and with CP297 was “inactive” in each case. In addition, the Potency result in the test with CP305, in the test on CP315, with CP325 and in the test with CP329 was “inactive” each time.

As for `CCOC(=O)Nc1ccc2c(c1)N(C(=O)CCN1CCOCC1)c1ccccc1S2`, the Potency entry in the test on CP266, in the test with CP268, in the test with CP269, in the test with CP286, in the test with CP291 and with CP297 was “inactive” in each case. In addition, the Potency result in the test with CP305, in the test on CP325 and in the test with CP329 was “inactive” throughout.

On to `Cc1c(-c2ccccc2)oc2c(C(=O)OCCN3CCCCC3)cccc2c1=O`, for which the Potency result with CP266, in the test with CP268, in the test with CP269, with CP286, in the test on CP291 and in the test on CP297 was “inactive” in each case. The Potency entry in the test on CP305, in the test on CP315, in the test on CP325 and in the test on CP329 was “inactive” throughout.

Consider `O=C(c1ccc(F)cc1)C1CCN(CCn2c(=S)[nH]c3ccccc3c2=O)CC1`, for which the Potency with CP266 was 7570 nM (active); in the test on CP268, 6010 nM (active); with CP269, 6750 nM (active); with CP286, 3980 nM (active); with CP291, 6750 nM (active); in the test with CP297, 6.75 µM (active). Moreover, the Potency in the test with CP305 was 6750 nM (active); in the test on CP315, 15100 nM (active); in the test on CP325, 7570 nM (active); in the test on CP329, 6.75 µM (active).

For the compound `Oc1ccccc1C=NCc1ccccc1`, the Potency entry in the test on CP266, in the test with CP268, in the test on CP269, in the test with CP286, with CP291 and in the test on CP297 was “inactive” in each case. In addition, the Potency result with CP305, in the test with CP315, with CP325 and in the test with CP329 was “inactive” throughout.

In the case of `O=C(O)C1(C(=O)O)CCC1.[NH2-].[NH2-].[Pt+2]`, the Potency result in the test with CP266, with CP268, in the test on CP269, in the test with CP286, in the test on CP291 and in the test with CP297 was “inactive” throughout. Moreover, the Potency entry in the test with CP305, in the test with CP315, in the test with CP325 and in the test with CP329 was “inactive” in each case.

On to `NS(=O)(=O)c1ccc(Cl)c(S(N)(=O)=O)c1`, for which the Potency entry in the test with CP266, in the test with CP268, with CP269, in the test with CP286, with CP291 and with CP297 was “inactive” in each case. The Potency result with CP305, in the test on CP315, with CP325 and with CP329 was “inactive” each time.

On to `NC(=S)N/N=C/c1cccnc1`, for which the Potency result in the test with CP266, with CP268, in the test with CP269, with CP286, in the test with CP291 and with CP297 was “inactive” in each case. In addition, the Potency result in the test on CP305, with CP315, in the test with CP325 and in the test on CP329 was “inactive” throughout.

`CC(=O)Nc1ccc(CC(=O)O)cc1`: the Potency result in the test on CP266, in the test with CP268, in the test on CP269, with CP286, in the test on CP291 and in the test with CP297 was “inactive” in each case. Further, the Potency entry in the test with CP305, in the test with CP315, in the test on CP325 and in the test with CP329 was “inactive” throughout.

As to `CC(C)Cc1ccc(CC(=O)O)cc1`, the Potency result with CP266, in the test with CP268, in the test with CP269, in the test on CP286, in the test on CP291 and with CP297 was “inactive” in each case. Also, the Potency entry in the test with CP305, in the test on CP325 and in the test with CP329 was “inactive” each time.

For the compound `CCc1ccc(C(=O)C(C)CN2CCCCC2)cc1` (centres undefined), the Potency result with CP266, in the test on CP268, in the test on CP269, in the test on CP286, in the test on CP291 and in the test on CP297 was “inactive” each time. Besides, the Potency result in the test with CP305, with CP315, in the test on CP325 and with CP329 was “inactive” each time.

For the compound `Cc1cccc(C)c1NC(=O)c1ccccc1C(=O)O`, the Potency result with CP266, in the test on CP268, in the test with CP269, with CP286, in the test on CP291 and in the test on CP297 was “inactive” in each case. In addition, the Potency entry with CP305, in the test on CP315, with CP325 and in the test on CP329 was “inactive” throughout.

`O[C@@H](c1cc(C(F)(F)F)nc2c(C(F)(F)F)cccc12)[C@H]1CCCCN1`: the Potency in the test with CP266 is 601 nM (active); with CP268 it was 151 nM (active); in the test with CP269, 53.6 nM (active); with CP286, 112 nM (active); in the test on CP291, 151 nM (active); in the test with CP297, 0.107 µM (active). Also, the Potency in the test on CP305 is 213 nM (active); with CP315, 169 nM (active); with CP325, 135 nM (active); in the test with CP329, 0.269 µM (active).

Take `NC(=O)n1c(O)c(C(=O)c2cccs2)c2cc(Cl)ccc21`: the Potency entry with CP266, in the test with CP268, in the test on CP269, in the test on CP286, in the test with CP291 and in the test on CP297 was “inactive” in each case. Further, the Potency result in the test on CP305, with CP315, in the test on CP325 and in the test with CP329 was “inactive” throughout.

For the compound `CC(C)(C)NC[C@H](O)COc1cccc2c1CCCC2=O`, the Potency entry with CP266, with CP268, in the test on CP269, in the test with CP286, in the test on CP291 and with CP297 was “inactive” in each case. Also, the Potency result in the test with CP305, in the test on CP325 and with CP329 was “inactive” each time.

As for `COc1ccc2c(c1)c1c3n2CCN(C)C3=NCC1`, the Potency entry in the test on CP266, with CP268, in the test on CP269, in the test on CP286, in the test on CP291 and with CP297 was “inactive” throughout. Also, the Potency result in the test with CP305, in the test with CP315, in the test on CP325 and in the test with CP329 was “inactive” throughout.

The record behind these values is PubChem BioAssay (NCATS).
